Assay outcomes: PubChem BioAssay, several laboratories
CendR NRP1 mod: modulators of CendR peptide binding to human neuropilin-1; actives 0.85% (n = 360,000); FAM-RPARPAR peptide binding to NRP-1, fluorescence polarization; inhibition, % at 25 µM; O14786;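 active = inhibition or corrected inhibition above about 18%, plus a signal ratio from 0.5 to 1.5, limit read from the data, passing the limit was not always enough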
CTSL1 counter: cathepsin L1 inhibition, PFM18AAP counter-screen; inhibition, % at 5.96 µM; actives 0.49% (n = 300,000); AID 1906; recombinant F. hepatica cathepsin L1, Z-Leu-Arg-MCA fluorescence;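 active = inhibition above the mean of all tested compounds plus 3 SD, set per screening campaign, cut at about 17% in these data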;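 also: 0% = plate median of test compound wells and 100% = 1 µM Z-Phe-Ala-diazomethylketone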
PHOSPHO1 inh: inhibitors of human PHOSPHO1 phosphatase. Q8TCT1. recombinant PHOSPHO1, absorbance phosphatase assay. inhibition, % at 13.3 µM. actives 1.1% (n = 290,000). AID 1565; in the data active = inhibition above about 60%
TPT1 inh: C. albicans TPT1 enzyme inhibition | recombinant caTPT1, FP RNA substrate dephosphorylation | inhibition, % at 5 µM | actives 0.81% (n = 300,000) | AID 1962;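 active = inhibition above the mean of all tested compounds plus 3 SD, set per screening campaign, cut at about 24% in these data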;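 also: plate controls were DMSO alone for no effect and ferristatin control at 100 nM for full effect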
Rpn11 block: blocks the human proteasome subunit Rpn11; inhibition, % at 20 µM; O00487; AID 588493; human 26S proteasome, Ub4-pepOG fluorescence polarization; 20S core pre-blocked with epoxomicin; actives 0.59% (n = 360,000);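 active = inhibition at 20 µM, scaled to each plate's controls, above about 33%, limit read from the data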
HNF4A DNA FP: change in binding of human HNF4 alpha to DNA; HNF4a-FITC DNA binding, fluorescence polarization, 1 h; activity change, % at 10 µM; actives 0.3% (n = 360,000); in the data active = activity change above about 30%, passing the limit was not always enough
caTPT1 confirm: confirmation of Candida albicans TPT1 inhibitors; inhibition, % at 5 µM; actives 74% (n = 2,400); shares compounds with TPT1 inh; AID 2149; recombinant caTPT1, fluorescence polarization, RNase T1 coupled;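 active = inhibition above the primary screen limit, the mean inhibition of all tested compounds plus 3 SD, cut at about 25% in these data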
RNase T1 counter: RNase T1 inhibition in TPT1 counter-screen; inhibition, % at 5 µM; AID 2153; RNase T1 cleavage, fluorescence polarization, 1536-well; shares compounds with TPT1 inh; actives 83% (n = 2,400);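 active = inhibition above the solvent-only control well mean plus 3 SD, limit set per screening run, cut at about 23% in these data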;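 also: plate controls were DMSO wells with enzyme for no effect and wells without RNase T1 for full effect; inhibitors block cleavage so intact labeled substrate keeps polarization high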
Rpn11 inh conf: Rpn11 inhibition confirmation, single concentration; purified human 26S proteasome, Ub4-pepOG fluorescence polarization; proteasome pretreated with epoxomicin; inhibition, % at 20 µM; actives 29% (n = 1,900); shares compounds with Rpn11 block
MMP-2 inh: MMP-2 (human) inhibition counter-screen | shares compounds with Rpn11 block | recombinant MMP-2, FRET peptide cleavage fluorescence | inhibition, % at 20 µM | actives 4% (n = 1,900);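 also: human MMP-2 activated beforehand with APMA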
Thrombin FP: counter-screen for RPN11 inhibitors: inhibition of bovine thrombin | shares compounds with Rpn11 block | bovine thrombin cleavage of Ub4-pepOG, fluorescence polarization | inhibition, % at 20 µM | actives 13% (n = 1,900) | AID 602333;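 active = mean inhibition at least 40% at 20 µM, or signal 3 deviations below plate average, so some actives read negative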;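 also: plate controls were thrombin with DMSO for no effect and buffer wells lacking thrombin for full effect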
Target sequence (P00735 whole entry, looked up): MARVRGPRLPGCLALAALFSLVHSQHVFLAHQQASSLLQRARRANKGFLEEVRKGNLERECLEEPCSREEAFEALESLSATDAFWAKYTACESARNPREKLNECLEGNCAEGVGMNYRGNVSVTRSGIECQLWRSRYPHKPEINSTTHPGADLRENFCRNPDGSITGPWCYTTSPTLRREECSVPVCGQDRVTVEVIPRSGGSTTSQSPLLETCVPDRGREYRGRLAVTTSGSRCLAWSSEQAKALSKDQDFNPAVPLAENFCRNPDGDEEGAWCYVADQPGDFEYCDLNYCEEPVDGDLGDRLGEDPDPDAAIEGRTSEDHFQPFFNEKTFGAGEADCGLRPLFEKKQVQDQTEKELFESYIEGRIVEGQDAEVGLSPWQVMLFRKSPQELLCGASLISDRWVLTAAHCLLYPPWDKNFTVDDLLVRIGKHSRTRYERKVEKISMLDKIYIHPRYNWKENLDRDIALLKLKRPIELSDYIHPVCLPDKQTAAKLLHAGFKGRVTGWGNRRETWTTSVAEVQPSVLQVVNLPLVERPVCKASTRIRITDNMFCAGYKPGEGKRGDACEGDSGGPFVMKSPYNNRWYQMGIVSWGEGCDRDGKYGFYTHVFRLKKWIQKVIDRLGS
HNF4A confirm: change in binding of human HNF4 alpha to DNA, retest; shares compounds with HNF4A DNA FP; HNF4A-FITC DNA binding, fluorescence polarization, 1 h; activity change, % at 12.5 µM; actives 99% (n = 210); call rule not given here
An asterisk follows results filed as active; x = not tested or not shown; + = active, no number; ! = not active in a repeat. A selection: hits, their analogues and other compounds. The true share with any hit is near 3.3%. Rule as the data show it, unless noted: active = inhibition above about 40%; inactive = the rest.

SMILES | CendR NRP1 mod | CTSL1 counter | PHOSPHO1 inh | TPT1 inh | Rpn11 block | HNF4A DNA FP | caTPT1 confirm | RNase T1 counter | Rpn11 inh conf | MMP-2 inh | Thrombin FP | others
O=[N+]([O-])c1ccccc1C=NNc1ccccc1 | 2 | x | x | x | -5 | -1 | x | x | x | x | x
O=C(NCc1cccs1)C(=O)NCC(c1ccco1)N1CCN(c2ccccc2F)CC1 (centres undefined) | -2 | -5 | -8 | 3 | 4 | 0 | x | x | x | x | x
CSc1nsc(/C=C/Nc2ccc(Cl)cc2)c1C#N | -164 | 3 | 33 | 32* | 43* | 40* | 70* | 82* | 16 | -30 | -10 | HNF4A confirm=61*
COC[C@@H]1CCCN1[C@H]1CS(=O)(=O)N[C@@H]1COCc1ccccc1 | 15 | x | x | x | 0 | -3 | x | x | x | x | x
CC(=O)N1CCc2cc(N=NC3=C(O)CC(C)(C)CC3=O)ccc21 | -112 | -1 | 24 | 27* | 108* | 66* | 46* | 57* | 67* | -29 | 48*
Cc1cccc(NC(=O)c2sc3nc(-c4ccccc4)cn3c2C)n1 | -54 | -2 | 18 | 18 | 55* | 15 | x | x | 9 | -29 | -7
CCN1C(=O)/C(=C/c2c(C)nn(C)c2C)SC1=S | -112 | 2 | 18 | 24* | 38* | 10 | 34* | 45* | 33 | -32 | 21
CCCC/C(C)=N/NC(=O)Nc1ccccc1 | 9 | 3 | 36 | 1 | 0 | 3 | x | x | x | x | x
CCCN1C(=O)/C(=C/c2c(NCCCOC(C)C)nc3c(C)cccn3c2=O)SC1=S | -172 | 3 | 30 | 121* | 110* | 85 | 116* | 129* | 84* | -21 | 49*
COc1ccc(NC(=O)CN(C)S(=O)(=O)c2ccc(C)cc2)c([N+](=O)[O-])c1 | -60 | -2 | 1 | 41* | 82* | 59* | 49* | 62* | 37 | -28 | 0 | HNF4A confirm=59*
COc1ccc2[nH]cc(/C=C/c3cc[n+](C)cc3)c2c1 | -188 | 0 | 30 | 71* | 116* | 52* | 83* | 90* | 114* | -66 | 114* | HNF4A confirm=114*
O=C(NC1CCS(=O)(=O)C1)C1CCCC1 (centres undefined) | 10 | 0 | x | -3 | -5 | -3 | x | x | x | x | x
COC(=O)c1sccc1NC(=O)Nc1ccccc1C | -4 | x | 37 | x | 1 | -1 | x | x | x | x | x
CSc1nsc(/C=C/Nc2cccc(Cl)c2)c1C#N | -70 | 1 | -50 | 36* | 33 | 40* | 26* | 34* | x | x | x | HNF4A confirm=41*
CN(C(=O)c1cccc(NC(=O)Cc2ccc(NC(=O)C3CCN(C(=O)C4CCCC4)CC3)cc2)c1)C1CC1 | -3 | x | x | x | -1 | 1 | x | x | x | x | x
CCOc1ccccc1C1NC(=O)c2ccccc2N1 (centres undefined) | 6 | x | x | x | 6 | -1 | x | x | x | x | x
O=C(NCc1ccccc1)[C@@H]1CCCN1C(=O)[C@@H]1CCCN1C(=O)c1cccs1 | 10 | x | x | x | x | 1 | x | x | x | x | x
COc1cc(-c2cc(-c3ccc(N)cc3)[nH]c(=O)c2C#N)cc(OC)c1OC | 87 | 2 | -13 | 103* | x | 55* | 103* | 105* | x | x | x | HNF4A confirm=83*
CC(C)(C)C(=O)Nc1nnc(SCC(=O)NCc2cccs2)s1 | 5 | -2 | -19 | -5 | -3 | -2 | x | x | x | x | x
CCN(CC)c1ccc(/C=N/NC(=O)c2ccco2)c(O)c1 | -58 | 3 | 20 | 27* | 47* | 14 | 48* | 59* | 16 | -26 | 8
CCOC(=O)c1nn(-c2ccc(OC)cc2)c(=O)c2c(N)scc12 | 7 | 10 | 22 | 0 | 0 | 2 | x | x | x | x | x
C=CC[n+]1c(-c2ccc(OC)c(OC)c2)csc1NNC(=O)Nc1ccccc1 | -6 | 4 | -46 | 25* | 52* | 1 | 7 | 11 | -3 | 48* | 1
COc1cc(/C=C(/C#N)c2nc3ccccc3c(=O)[nH]2)ccc1O | -194 | 3 | -21 | 102* | 140* | 47* | 126* | 124* | 40 | 12 | 5 | HNF4A confirm=58*
O=C1/C(=C/c2ccc([N+](=O)[O-])cc2)C=C(c2ccccc2)N1c1ccccc1 | -27 | 5 | 16 | 35* | 40* | 25 | 12 | 23* | 8 | 17 | -2
Cc1ccc(S(=O)(=O)Nc2ccc(C(=O)Nc3cc(C)on3)cc2)cc1 | -9 | 4 | -5 | -1 | -6 | -3 | x | x | x | x | x
SMILES | CendR NRP1 mod | CTSL1 counter | PHOSPHO1 inh | TPT1 inh | Rpn11 block | HNF4A DNA FP | caTPT1 confirm | RNase T1 counter | Rpn11 inh conf | MMP-2 inh | Thrombin FP | others
C=CCn1c(COc2ccc(Cl)cc2)nnc1SCC(=O)Nc1ccc(S(N)(=O)=O)cc1 | -13 | 0 | 4 | 4 | -2 | 1 | x | x | x | x | x
N#Cc1cnn2c(-c3ccc(Cl)cc3Cl)ccnc12 | 9 | 0 | 37 | 14 | 7 | 4 | x | x | x | x | x
CC(=O)c1nnn(-c2ccc([N+](=O)[O-])cc2)c1C | -6 | -2 | -8 | 0 | 2 | -1 | x | x | x | x | x
CCN(CC)S(=O)(=O)c1ccc(S(=O)(=O)N(Cc2ccccn2)Cc2ccco2)cc1 | 1 | 3 | -11 | 0 | -2 | 1 | x | x | x | x | x
O=C(NNC(=O)c1csc(-c2cccnc2)n1)c1ccccc1 | 0 | -2 | 9 | -5 | -4 | -5 | x | x | x | x | x
COc1cc(/C=C(\C#N)C(=O)NCCc2ccccc2)cc(OC)c1O | -149 | 0 | 2 | 76* | 79* | 9 | 104* | 106* | 54* | 3 | 52*
Cc1ccc(C(=O)/C=C/c2ccc(-c3ccc(C)cc3)o2)cc1 | -20 | 28* | -38 | 39* | 43* | 6 | 72* | 79* | 18 | 1 | -13
